Shown are actives, neighbours in structure and some others; about 0.41% of the full set was active somewhere.
YopH PTP inh: inhibitors of Yersinia enterocolitica YopH tyrosine phosphatase | fluorescence Ex485/Em525 | inhibition, % (test concentration not listed) | 140,000 tested, 0.16% active; in the data active = inhibition above about 50%
RmlC RmlD mix: mixture blocks RmlC and RmlD coupled enzyme activity | 110,000 tested, 0.39% active | inhibition, % at 5.5 µM | RmlC/RmlD coupled enzyme inhibition, 384-well mixture HTS | AID 1532; in the data active = inhibition above about 30%, passing the limit was not always enough
* hit, by the source's call; . = no result shown; + = active, no number.

SMILES	YopH PTP inh	RmlC RmlD mix
CN1CCCC1CCNc1ccc2sc3ccccc3c(=O)c2c1 (centres undefined)	.	-11
COc1ccc(CN2C(=O)c3ccccc3C2=O)cc1C(=O)Nc1ccc(C)cc1C	-24	.
CN(C)c1ccc(-c2cc([C@H]3[C@@H]4C=CCC[C@@]4(C)C(=O)N3Cc3ccccc3)ccc2F)cc1	.	-31
Nc1nnc2c(n1)CCCC2	52*	-6
O=C1Cc2ccccc2C(=O)N1CCc1ccccc1	100*	-8
COc1ccc(C(NC(=O)c2ccccc2F)NC(=O)c2ccccc2F)cc1	-21	.
CC(C)C1Cc2c(sc3[nH]c(=S)n(Cc4ccccc4)c(=O)c23)CO1 (centres undefined)	2	.
CC(C)(C)OC(=O)NCCCC1=CC2=CC(=O)C(C)(O)C(=O)C2=CO1 (centres undefined)	.	-9
CCCN1CCC(=O)N([C@H](CSc2ccc(OC)cc2)c2ccccc2)CC1	.	6
COc1cccc(-c2nc(CS(=O)(=O)CC(=O)N3CCc4ccccc4C3)c(C)o2)c1	80*	12
Nc1cccc(C2=Nc3cccc4cccc(c34)N2)c1	62*	.
Cc1ccc(N2C(=O)[C@@H]3[C@H](C2=O)C2c4ccccc4C=CN2[C@@H]3C(=O)c2ccco2)cc1 (some centres undefined)	92*	-15
Cc1nc2sc(C(c3ccc(F)cc3)N3CCOCC3)c(O)n2n1 (centres undefined)	-21	3
CCCC(=O)Nc1cc(-c2cn3cccnc3n2)ccc1OC	-39	21
O=C(O)CCN1C(=O)c2ccccc2C1=O	3	-7
CC(C)(C)OC(=O)N1CCC2(CC1)Oc1ccc(F)cc1C(=O)C21CC(c2ccccc2)=NO1 (centres undefined)	.	-12
Cn1c(-c2cc3ccc(OC(=O)C(C)(C)C)cc3oc2=O)nc2ccccc21	-9	-41
Fc1ccc(-c2csc3[n+]2CCS3)cc1	-9	4
COc1ccc2cc3cc(C(=O)NCc4ccccn4)oc3nc2c1	-31	.
COc1cc(CCC(=O)Nc2ccc(C)c(S(=O)(=O)N(C)C)c2)cc(OC)c1OC	-20	.
CCO[C@H]1OC(C(=O)O)=C[C@@H](c2coc3ccccc3c2=O)[C@@H]1CCCO	.	-10
O=C(O)c1ccccc1SCC(=O)N1c2ccccc2Sc2ccccc21	60*	.
CCCC/C(C)=N/NC(=O)c1cn(-c2ccccc2)nc1-c1ccccc1	-30	.
CC1=C(C(=O)OC(C)C)C(c2cn(-c3ccccc3)nc2-c2cccs2)NC(=O)N1 (centres undefined)	-16	.
CCOC(=O)C(NC(=O)NCc1ccc(F)cc1)(OCC)C(F)(F)F (centres undefined)	-15	.
SMILES	YopH PTP inh	RmlC RmlD mix
CCCNc1cc(C)c(C#N)c2nc3ccccc3n12	-11	55
CCCCC1=CC2=C(c3ccco3)C(=O)C(C)(OC(=O)c3ccc(OC)cc3)C(=O)C2=CN1C1CCCCC1 (centres undefined)	.	1
CN1C[C@@H]2C(c3ccc(Cl)nc3)C3(c4ccccc4)CC2(C3)[C@H]1c1ccccc1 (some centres undefined)	.	-3
CCOC(=O)c1oc2ccccc2c1CSc1nnnn1-c1ccc(OC)cc1	4	5
CCc1cc2c(-c3ccccc3)cc(=O)oc2c(CN2CCOCC2)c1O	-21	-6
COCCCn1c(SCC(=O)NCc2ccccc2)nc2ccccc2c1=O	-25	-5
CCOC(=O)c1c(N)n(Cc2ccco2)c2nc3ccccc3nc12	-36	72
CC1CCN(C(=O)CSCC(=O)Nc2nc(-c3cccs3)cs2)CC1	-5	-15
Cc1ccc(C)c(NC(=S)N(CCc2nc3cc(C)c(C)cc3[nH]2)Cc2cccnc2)c1	-42	-11
O=C(CCCn1c(=O)[nH]c2ccccc2c1=O)N1CCN(c2ccccn2)CC1	-8	.
Cc1onc(-c2ccccc2)c1C(=O)NCc1ccccn1	53*	-16
CCOC(=O)N1CCN(c2cc(NCCC(=O)O)c3c4c(onc24)-c2ccccc2C3=O)CC1	87*	.
Cc1ccc(N2C(=O)[C@@H]3[C@H](C2=O)C2c4ccccc4C=CN2[C@@H]3C(=O)c2ccco2)c(C)c1 (some centres undefined)	95*	-8
CCOc1cc(-c2cc(-c3ccc(C)cc3)nc(N)c2C#N)ccc1O	-15	30*
O=C(NCCCn1ccnc1)/C(=C\c1cccnc1)NC(=O)c1cccc(Br)c1	-29	.
CCC1(C)Cc2ccccc2-c2nc(NCCO)n(-c3ccccc3)c(=O)c21 (centres undefined)	-4	-1
Cc1c(Br)cc(C(=O)OC2CCN(C)CC2)c(C)c1C	54*	8
CCc1sc(NC(=O)c2cc3ccccc3oc2=O)nc1-c1cccs1	-34	.
COCCNC(=O)c1cc2c(=O)n3cccc(C)c3nc2n(Cc2ccncc2)c1=N	-34	40*
CCOC(=O)/C(N=Nc1ccc(F)cc1)=C(/O)c1ccc([N+](=O)[O-])cc1	62*	.
Cc1ccc(CSCCNC(=O)CN2C(=O)c3ccccc3S2(=O)=O)cc1	56*	14
O=C(NCc1ccccn1)c1coc(=O)c(Br)c1	-13	34*
COc1ccc(-c2cc(=O)oc3c(C)c(O)c(CN(C)C)cc23)cc1	31	-3
CCc1nc(SCC(=O)O)c(C#N)cc1C	-46	-2
O=C(COc1ccccc1Br)NCCc1nc2ccccc2[nH]1	-19	.
SMILES	YopH PTP inh	RmlC RmlD mix
CCC(C)N=C1CC(C)(C)CC(=O)/C1=C(/O)Cc1ccccc1 (centres undefined)	-17	.
COc1ccc(OC)c(-c2c3cc(O)c(=O)cc-3oc3cc(O)c(O)cc23)c1	55*	.
CC1=CCC2C(=O)N(c3ccccc3OC(=O)c3ccccc3F)C(=O)C2C1 (centres undefined)	-16	.
CCOc1ccccc1-c1c2cc(O)c(=O)cc-2oc2cc(O)c(O)cc12	14	.
COc1ccc(Oc2c(C)oc3c(CN4CCOCC4)c(O)ccc3c2=O)cc1	-12	10
CC1CN(S(=O)(=O)c2cccc(C(=O)OCc3cc(=O)oc4cc(O)ccc34)c2)CC(C)O1 (centres undefined)	1	82*
CCN1C(=C2C(=O)c3ccccc3C2=O)C=Cc2ccccc21	-3	15
Cc1nc(C(=O)NC2CCOCC2)sc1C1(C)CC(c2cccc([N+](=O)[O-])c2)=NO1 (centres undefined)	.	5
CCOC(=O)c1ccc(-n2c(O)c(/C=N/NC(=O)C3COc4ccccc4O3)c3ccccc3c2=O)cc1 (centres undefined)	-17	.
O=C(c1ccco1)[C@@H]1[C@@H]2C(=O)N(c3ccccc3)C(=O)[C@@H]2C2c3ccccc3C=CN21 (some centres undefined)	82*	-6
Cc1ccc(NS(=O)(=O)c2ccc(N3C(=O)CCC3=O)cc2)cc1	9	-12
O=C(c1ccc2nc3ccccc3c(=O)n2c1)N1CCN(Cc2ccc3c(c2)OCO3)CC1	-11	31*
O=c1cc(CN2CCN(c3ccccc3F)CC2)c2cc(O)c(-c3ccccc3)cc2o1	61*	.
COc1ccc(C[C@H]2c3cc(O)c(OC)cc3CC[N+]2(C)[O-])cc1O (some centres undefined)	.	-34
CCOc1ccc(C(=S)N2CCOCC2)cc1OC	50*	-10
COc1cccc(-c2nc(CS(=O)(=O)CC(=O)N3CCN(C)CC3)c(C)o2)c1	-9	4
COc1ccc(NCc2ccc([N+](=O)[O-])s2)c(OC)c1	76*	.
CC1CCN(c2c(NCC3CCC(C(=O)NCc4ccccc4Cl)CC3)c(=O)c2=O)CC1 (centres undefined)	-18	.
CCOC(=O)c1oc2ccc(Br)cc2c1CSc1nnc(C)s1	88*	9
CC1(C)CC(=O)C2=C(C1)N(c1cccc(O)c1)C1=C(C2)C(=O)CC(C)(C)C1	-49	39*
C[C@H]1CCC[C@@]2(O[C@@H](CCO)C[C@@H](O)[C@@H]2O)O1	.	20
C[C@@H]1CC[C@@]2(O[C@@H](CCO)C[C@H](O)[C@H]2O)O1	.	7
Cc1cc(C)c(NC(=O)CSc2ccc3nnc(CCNC(=O)c4ccccc4)n3n2)c(C)c1	-10	.

Screening results from PubChem.
